Records with an inconclusive call do not appear. Activity calls are given as the source filed them. Unless noted, calls come from the whole dose curve; as a rule, active = well fitted curve in the direction sought with a large enough effect in the repeat runs; inconclusive = weak or mixed curves; inactive = no such curve, though single readings can be large; an effect the other way counts as inactive or inconclusive.
Tests used:
[1] = biological target: Luciferin 4-monooxygenase (Photinus pyralis) (UniProt P08659); assay: qHTS assay to identify small molecule inhibitors of firefly luciferase (AID 1224835); note: nearly all actives have a fitted effect of over 25% in size; note: potency is the fitted concentration of half-maximal effect
How it was run: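 Quantitative HTS format; KM concentrations of both substrates. Purified P. pyralis FLuc activity quantified from luminescence images.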

[2] = qHTS assay to identify small molecule agonists of the constitutive androstane receptor (CAR) signaling pathway - cell viability counter screen (AID 1224836); note: series mostly up to about 92 µM; nearly all actives have a fitted effect of over 45% in size
How it was run: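 Viability read-out: CellTiter-Fluor fluorescence after 23 h compound exposure at 37 C/5% CO2 in double-stable HepG2-CYP2B6-hCAR cells, with PK11195 present at 0.75 uM final; compounds tested in 15-point titration.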

[3] = qHTS assay to identify small molecule antagonists of the constitutive androstane receptor (CAR) signaling pathway - cell viability counter screen (AID 1224837); note: nearly all actives have a fitted effect of over 45% in size; note: potency is the fitted concentration of half-maximal effect; for activity change, negative = cytotoxicity: series mostly up to about 92 µM
How it was run: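 HepG2 cells stably expressing hCAR and a CYP2B6-2.2kb reporter were plated and pre-incubated 4 hr at 37 C/5% CO2, then given compounds at 15 concentrations plus 50 nM CITCO (final). After 23 hr, viability was read by CellTiter-Fluor fluorescence.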

[4] = qHTS assay to identify small molecule antagonists of the estrogen related receptor signaling pathway with the pleiotropic PPARgamma coactivator (PGC) from Tox21 10K library - cell viability counter screen (AID 1224840; active = well fitted cell-killing curve with a large enough effect in the repeat runs, not every such curve was filed as active; note: nearly all actives have a fitted effect of over 40% in size)
How it was run: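 PGC/ERR cells were seeded at 2,000 cells/well and left 6 hours at 37 C/5% CO2 before pin-tool addition of compounds in DMSO. After 17.5 hours at 37 C, CellTiter-Fluor was added and fluorescence read 30 minutes later.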

[5] = biological target: Thyrotropin receptor (Homo sapiens) (UniProt P16473); assay: qHTS assay to identify small molecule agonists of the thyroid stimulating hormone receptor (TSHR) signaling pathway (AID 1224843; calls by dose curve; note: nearly all actives have a fitted effect of over 45% in size)
How it was run: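 Cell line HEK293 with TSHR; density 800/well. Exposure 30 min RT. Readout HTRF cAMP (cAMP-d2/anti-cAMP-cryptate), 1 h RT before reading.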

[6] = qHTS assay to identify small molecule antagonists of the estrogen related receptor (ERR) signaling pathway from Tox21 library - cell viability counter screen (AID 1224834); note: nearly all actives have a fitted effect of over 30% in size; note: potency is the fitted concentration of half-maximal effect
How it was run: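 ERR reporter cells were plated 6 h before compound addition, then exposed to test compounds in DMSO for 17.5 h at 37 C. Viability was read as CellTiter-Fluor fluorescence after a 30-minute incubation at 37 C.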

[7] = biological target: Nuclear receptor subfamily 1 group I member 3 (Homo sapiens) (UniProt Q14994); assay: qHTS assay to identify small molecule antagonists of the constitutive androstane receptor (CAR) signaling pathway (AID 1224838); note: nearly all actives have a fitted effect of over 40% in size; note: potency is the fitted concentration of half-maximal effect
How it was run: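 HepG2 cells stably co-transfected with hCAR and a CYP2B6-2.2kb luciferase reporter were seeded 4 h before compound addition at 15 concentrations. Cells were stimulated with 50 nM CITCO (final) for 24 h at 37 C; luciferase luminescence was then read.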

[8] = qHTS assay to identify small molecule agonists of the estrogen related receptor signaling pathway with the pleiotropic PPARgamma coactivator (PGC) from Tox21 10K library (AID 1224842); note: nearly all actives have a fitted effect of over 15% in size; note: potency is the fitted concentration of half-maximal effect
How it was run: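 PGC/ERR reporter cells (NTP line) were seeded 2,000 per well, rested 6 h at 37 C/5% CO2, then pin-dosed with compounds in DMSO for 18 h at 37 C; luciferase read by One-Glo luminescence after 30 min at room temperature.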

[9] = biological target: Nuclear receptor subfamily 1 group I member 3 (Homo sapiens) (UniProt Q14994); assay: qHTS assay to identify small molecule agonists of the constitutive androstane receptor (CAR) signaling pathway (AID 1224839); note: nearly all actives have a fitted effect of over 15% in size; note: potency is the fitted concentration of half-maximal effect;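 for activation: HepG2 cells stably carrying human CAR and a CYP2B6 luciferase reporter; series mostly up to about 92 µM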
How it was run: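 Luminescence read-out (ONE-Glo, 30 min, room temperature) from double-stable HepG2-CYP2B6-hCAR cells exposed 24 h to 15-point compound series in presence of 0.75 uM PK11195 final.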

[10] = qHTS assay to identify small molecule antagonists of the estrogen related receptor signaling pathway with the pleiotropic PPARgamma coactivator (PGC) from Tox21 10K library (AID 1224841; call rule not given here; note: actives are mostly falling curves and most rising ones were filed inactive; nearly all actives have a fitted effect of over 50% in size; note: potency is the fitted concentration of half-maximal effect)
How it was run: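 PGC/ERR reporter cells were seeded at 2,000 cells/well and held 6 hours at 37 C/5% CO2 before pin-tool addition of compounds in DMSO. After 18 hours at 37 C, One-Glo was added and luminescence read after 30 minutes at room temperature.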
% is set by controls: 0 for no effect and ±100 for the full control effect.

Thyrotropin receptor (Homo sapiens), sequence (P16473 whole entry, looked up): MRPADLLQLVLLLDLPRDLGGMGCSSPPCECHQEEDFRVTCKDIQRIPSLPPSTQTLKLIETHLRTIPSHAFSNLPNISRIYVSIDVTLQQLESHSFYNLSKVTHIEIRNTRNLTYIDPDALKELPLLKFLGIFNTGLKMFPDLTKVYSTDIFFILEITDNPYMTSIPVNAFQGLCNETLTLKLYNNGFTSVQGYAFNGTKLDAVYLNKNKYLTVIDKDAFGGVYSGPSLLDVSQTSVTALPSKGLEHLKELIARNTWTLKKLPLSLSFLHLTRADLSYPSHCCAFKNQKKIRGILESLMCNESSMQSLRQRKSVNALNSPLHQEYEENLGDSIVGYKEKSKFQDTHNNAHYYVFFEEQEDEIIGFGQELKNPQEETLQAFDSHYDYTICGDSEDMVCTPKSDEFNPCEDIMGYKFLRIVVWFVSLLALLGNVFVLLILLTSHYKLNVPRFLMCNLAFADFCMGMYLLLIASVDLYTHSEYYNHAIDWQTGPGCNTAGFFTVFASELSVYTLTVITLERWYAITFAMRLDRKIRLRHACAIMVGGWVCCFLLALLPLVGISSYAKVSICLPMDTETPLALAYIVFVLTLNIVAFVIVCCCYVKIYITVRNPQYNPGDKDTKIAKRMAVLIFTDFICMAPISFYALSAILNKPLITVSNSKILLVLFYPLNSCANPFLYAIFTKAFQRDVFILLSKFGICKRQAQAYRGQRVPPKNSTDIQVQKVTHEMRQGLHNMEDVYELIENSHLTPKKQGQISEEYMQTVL
Luciferin 4-monooxygenase (Photinus pyralis), sequence (P08659 whole entry, looked up): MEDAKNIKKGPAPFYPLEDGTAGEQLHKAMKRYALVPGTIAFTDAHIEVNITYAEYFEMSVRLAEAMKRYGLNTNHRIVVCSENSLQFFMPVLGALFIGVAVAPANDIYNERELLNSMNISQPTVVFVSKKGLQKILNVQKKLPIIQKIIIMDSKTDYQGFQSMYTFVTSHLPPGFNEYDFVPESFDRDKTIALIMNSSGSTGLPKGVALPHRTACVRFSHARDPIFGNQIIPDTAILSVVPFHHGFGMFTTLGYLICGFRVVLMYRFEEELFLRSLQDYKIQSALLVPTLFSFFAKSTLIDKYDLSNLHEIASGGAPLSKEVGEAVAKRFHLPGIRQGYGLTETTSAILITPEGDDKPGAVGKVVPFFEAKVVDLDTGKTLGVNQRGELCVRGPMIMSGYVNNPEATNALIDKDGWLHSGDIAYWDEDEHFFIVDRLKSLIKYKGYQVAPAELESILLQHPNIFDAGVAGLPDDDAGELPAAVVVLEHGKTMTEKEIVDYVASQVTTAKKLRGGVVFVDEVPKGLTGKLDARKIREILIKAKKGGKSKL
Nuclear receptor subfamily 1 group I member 3 (Homo sapiens), sequence (Q14994 whole entry, looked up): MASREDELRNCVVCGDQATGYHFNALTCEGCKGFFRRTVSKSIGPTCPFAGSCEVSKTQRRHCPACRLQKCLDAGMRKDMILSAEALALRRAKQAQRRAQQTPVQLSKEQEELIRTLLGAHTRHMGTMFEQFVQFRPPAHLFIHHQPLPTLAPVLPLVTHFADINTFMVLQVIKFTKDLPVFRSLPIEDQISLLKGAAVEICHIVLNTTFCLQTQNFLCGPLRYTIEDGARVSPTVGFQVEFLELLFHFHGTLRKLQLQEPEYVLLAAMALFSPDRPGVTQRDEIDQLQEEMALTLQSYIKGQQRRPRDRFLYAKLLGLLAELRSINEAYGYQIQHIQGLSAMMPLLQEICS

COc1ccc([C@@H]2Sc3ccccc3N(CCN(C)C)C(=O)[C@@H]2OC(C)=O)cc1
inactive: Potency [1] | Potency [2] | Potency [3] | Potency [4] | Potency [5]

O=C(O)Cc1cc(I)c(Oc2ccc(O)c(I)c2)c(I)c1
inactive: Potency [6] | Potency [3] | Potency [7] | Potency [4] | Potency [8] | Potency [5]

CC(C)(C)c1cc(CO)cc(C(C)(C)C)c1O
inactive: Potency [1] | Potency [2] | Potency [3] | Potency [7] | Potency [4] | Potency [5]
active: Potency [9] 24.8 µM

O=C1c2cccc(O)c2C(=O)c2c(O)cc(CO)cc21
inactive: Potency [1] | Potency [2] | Potency [3] | Potency [7] | Potency [9] | Potency [10] | Potency [8] | Potency [5]

CCN(CC)CCOc1ccc2c(c1)C(=O)c1cc(OCCN(CC)CC)ccc1-2
active: Potency [6] 11.9 µM | Potency [3] 23.7 µM
inactive: Potency [10]

O=C1[C@H](CC[C@H](O)c2ccc(F)cc2)[C@@H](c2ccc(O)cc2)N1c1ccc(F)cc1
inactive: Potency [1] | Potency [2] | Potency [3] | Potency [7] | Potency [9] | Potency [8] | Potency [5]
active: Potency [10] 26.6 µM

CN1CCC(=C2c3ccccc3CCc3sccc32)CC1
inactive: Potency [1] | Potency [2] | Potency [3] | Potency [7] | Potency [9] | Potency [10] | Potency [5]

c1ccc(OCc2ccc(CCCN3CCOCC3)cc2)cc1
active: Potency [9] 29.8 µM
inactive: Potency [2] | Potency [3] | Potency [4] | Potency [10] | Potency [8] | Potency [5]

Cc1cc(CC(=O)O)c(C)n1-c1ccc(Cl)cc1
inactive: Potency [1] | Potency [3] | Potency [4] | Potency [10] | Potency [8]

Cc1cc(O)ccc1N
active: Potency [6] 15.4 µM | Potency [7] 3.08 µM
inactive: Potency [9] | Potency [10] | Potency [5]

O=C(CC(=O)c1ccccc1)c1ccccc1
inactive: Potency [2] | Potency [3] | Potency [4] | Potency [10] | Potency [5]
active: Potency [1] 6.06 µM

CN(C)CCCOc1nn(Cc2ccccc2)c2ccccc12
inactive: Potency [1] | Potency [3] | Potency [7] | Potency [4] | Potency [10] | Potency [8] | Potency [5]

CCN(CCO)CCCC(C)Nc1ccnc2cc(Cl)ccc12 (stereo unspecified)
inactive: viability change, negative = cytotoxic [6] -2.66% [at 8.39 µM] | activity change, negative = cytotoxicity [3] -10.3% [at 8.39 µM] | viability change, negative = cytotoxic [4] 1.55% [at 8.39 µM] | activation [5] -1.08% [at 8.39 µM]

O=S1(=O)N=C(O)c2ccccc21
inactive: Potency [6] | Potency [2] | Potency [3] | Potency [4] | Potency [5]

Nc1nc(CC(=O)O)cs1
active: Potency [10] 48.7 µM
inactive: Potency [1] | Potency [2] | Potency [3] | Potency [7] | Potency [9] | Potency [4] | Potency [8] | Potency [5]

CCCCCCc1ccc(N)cc1
inactive: Potency [3] | Potency [7] | Potency [9] | Potency [4] | Potency [10] | Potency [8] | Potency [5]

Oc1ccc(Sc2ccc(O)cc2)cc1
active: Potency [9] 57.2 µM
inactive: Potency [2] | Potency [3] | Potency [7] | Potency [4]

Cc1ccccc1N=Nc1ccc(N=Nc2c(O)ccc3ccccc23)c(C)c1
inactive: Potency [6] | Potency [2] | Potency [3] | Potency [4] | Potency [10] | Potency [8] | Potency [5]

Oc1ccc(Cc2ccccc2)cc1
inactive: Potency [2] | Potency [3] | Potency [7] | Potency [4] | Potency [10] | Potency [5]
active: Potency [1] 65.7 µM | Potency [9] 56.6 µM

Nc1ccc(C(=O)Nc2ccccc2N)cc1
active: Potency [8] 11.9 µM
inactive: Potency [6] | Potency [3] | Potency [9] | Potency [4] | Potency [5]

CCOc1ccc2[nH]cc(C(=O)NCc3ccccc3)c(=O)c2n1
inactive: Potency [1] | Potency [2] | Potency [3] | Potency [7] | Potency [5]

CN(C)CC/C=C1\c2ccccc2COc2ccccc21
inactive: Potency [6] | Potency [2] | Potency [7] | Potency [9] | Potency [4] | Potency [5]

CC(=O)c1ccc2c(c1)[C@H](NC(=O)c1ccc(F)cc1)[C@@H](O)C(C)(C)O2
inactive: Potency [1] | Potency [2] | Potency [9] | Potency [4] | Potency [5]

Nc1cnn([C@@H]2O[C@H](CO)[C@@H](O)[C@H]2O)c(=O)n1
inactive: Potency [1] | Potency [2] | Potency [3] | Potency [9] | Potency [5]

CCCCCOC(=O)c1ccc(O)cc1
inactive: Potency [2] | Potency [3] | Potency [10] | Potency [5]
active: Potency [1] 36 µM | Potency [9] 55.1 µM | Potency [8] 27.6 µM

COc1ccc2[nH]c(S(=O)Cc3ncc(C)c(OC)c3C)nc2n1 (stereo unspecified)
inactive: Potency [1] | Potency [2] | Potency [3] | Potency [7] | Potency [4] | Potency [8]
active: Potency [9] 26.6 µM

Cc1ccccn1
inactive: Potency [6] | Potency [3] | Potency [9] | Potency [10]

C[C@H](CCC(=O)O)[C@H]1CC[C@H]2[C@@H]3[C@H](O)C[C@@H]4C[C@H](O)CC[C@]4(C)[C@H]3CC[C@]12C
inactive: Potency [2] | Potency [3] | Potency [7] | Potency [4] | Potency [10] | Potency [5]
active: Potency [1] 79.9 µM
